# Where “and” joins values, the source holds several entries; their conditions need not be identical. Equal values may be shown once. Records with an inconclusive call do not appear. Entries that show only a call come without a potency. Some compounds were tested as several samples or in several runs, with calls that do not always agree. Calls of active or inactive are those of the source. Unless noted, calls follow the shape of the dose curve; as a rule, active = well fitted curve in the direction sought with a large enough effect in the repeat runs; inconclusive = weak or mixed curves; inactive = no such curve, though single readings can be large; an effect the other way counts as inactive or inconclusive.
# Experiments:
# [1] = qHTS assay to identify small molecule antagonists of the androgen receptor (AR) signaling pathway using the MDA cell line in the presence of 0.5 nM R1881 - cell viability counter screen (AID 1259242); also: nearly all actives have a fitted effect of over 45% in size; also: potency is read from the fitted curve at half-maximal effect
# Procedure, shortened: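 Live-cell protease fluorescence, CellTiter-Fluor, 30 min at 37C. Cells: MDA-kb2, 3,000/well, preincubated 5 hr. Compounds plus 0.5 nM R1881 final, 16 hr, 37C, 0% CO2.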
# [2] = target: Estrogen receptor (Homo sapiens) (UniProt P03372); assay: qHTS assay to identify small molecule antagonists of the estrogen receptor alpha (ER-alpha) signaling pathway using the BG1 cell line in the presence of 0.1 nM 17-beta-estradiol (AID 1259244); also: nearly all actives have a fitted effect of over 50% in size; also: potency is read from the fitted curve at half-maximal effect
# Chain of Estrogen receptor (Homo sapiens) (P03372 whole entry, looked up): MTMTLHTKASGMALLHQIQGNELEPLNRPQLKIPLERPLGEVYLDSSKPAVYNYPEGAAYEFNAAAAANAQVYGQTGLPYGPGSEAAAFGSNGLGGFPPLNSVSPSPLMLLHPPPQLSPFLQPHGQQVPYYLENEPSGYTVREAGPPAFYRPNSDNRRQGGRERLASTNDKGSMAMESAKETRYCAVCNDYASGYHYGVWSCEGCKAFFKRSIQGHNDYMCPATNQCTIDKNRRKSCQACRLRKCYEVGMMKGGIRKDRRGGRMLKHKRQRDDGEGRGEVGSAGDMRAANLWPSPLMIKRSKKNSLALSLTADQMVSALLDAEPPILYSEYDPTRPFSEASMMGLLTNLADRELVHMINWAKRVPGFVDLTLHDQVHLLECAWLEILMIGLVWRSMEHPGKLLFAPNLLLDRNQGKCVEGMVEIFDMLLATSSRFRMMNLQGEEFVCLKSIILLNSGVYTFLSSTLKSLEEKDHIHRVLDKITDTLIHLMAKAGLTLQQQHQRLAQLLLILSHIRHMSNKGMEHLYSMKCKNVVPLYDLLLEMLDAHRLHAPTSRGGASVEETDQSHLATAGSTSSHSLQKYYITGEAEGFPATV
# Procedure, shortened: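 Luminescence after ONE-Glo (30 min, room temperature) measured ERE-luciferase activity in VM7Luc4E2 cells treated 22 h with compound and 0.1 nM final 17beta-estradiol as stimulator.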
# [3] = qHTS assay to identify small molecule HDAC inhibitors (AID 1259364); also: potency is read from the fitted curve at half-maximal effect;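 also: wild-type HCT-116 cells with endogenous class I/II HDAC activity; nearly all actives have a fitted effect of over 45% in size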; as to activity change, negative = inhibition: top concentration of the series differs between compounds
# Procedure, shortened: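 HCT-116 (wild type), 1,500 cells/well, overnight; compound 2 hr 37C 5% CO2; HDAC-Glo I/II reagent 30 min RT; luminescence readout.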
# [4] = qHTS assay to identify small molecule HDAC inhibitors - cell viability counter screen (AID 1259365); also: series mostly up to about 92 µM; nearly all actives have a fitted effect of over 50% in size
# Procedure, shortened: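 After overnight seeding at 1,500 cells per well, wild-type HCT-116 cultures took up compounds in DMSO for 2hr at 37 C. Viable cell content came from luminescence with CellTiter-Glo.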
# [5] = qHTS assay to identify small molecule agonists of the sonic hedgehog signaling (Shh) pathway - cell viability counter screen (AID 1259366); also: nearly all actives have a fitted effect of over 50% in size; also: potency is read from the fitted curve at half-maximal effect
# Procedure, shortened: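 Same-well cytotoxicity read. Gli1-Luc reporter 3T3 cells; compounds 24hr, 37C/5% CO2; CellTiter-Fluor fluorescence.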
# [6] = qHTS assay to identify small molecule antagonists of the sonic hedgehog signaling (Shh) pathway - cell viability counter screen (AID 1259367); also: nearly all actives have a fitted effect of over 55% in size; also: potency is read from the fitted curve at half-maximal effect
# Procedure, shortened: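 Conditioned medium drove Shh signaling in 3T3 Gli1-Luc cells exposed to compounds at 37C and 5% CO2. Viability was determined from CellTiter-Fluor fluorescence, with reagent incubated 1 hr after 23 hr of treatment.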
# [7] = qHTS assay to identify small molecule agonists of the sonic hedgehog signaling (Shh) pathway (AID 1259368; calls by dose curve;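 also: NIH/3T3-derived 3T3Gli1-Luc cells carrying a stable Gli1-driven firefly luciferase reporter; series mostly up to about 92 µM; nearly all actives have a fitted effect of over 15% in size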)
# Procedure, shortened: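 Read-out: firefly luciferase luminescence from a Gli1 response element reporter stably integrated in NIH/3T3-derived 3T3Gli1-Luc cells, measured 30 min at room temperature after reagent addition. Compound exposure lasted 24 hr at 37 C, 5% CO2.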
# [8] = target: Androgen receptor (Homo sapiens) (UniProt P10275); assay: qHTS assay to identify small molecule antagonists of the androgen receptor (AR) signaling pathway using the MDA cell line in the presence of 0.5 nM R1881 (AID 1259243); also: nearly all actives have a fitted effect of over 50% in size; also: potency is read from the fitted curve at half-maximal effect
# Chain of Androgen receptor (Homo sapiens) (P10275 whole entry, looked up): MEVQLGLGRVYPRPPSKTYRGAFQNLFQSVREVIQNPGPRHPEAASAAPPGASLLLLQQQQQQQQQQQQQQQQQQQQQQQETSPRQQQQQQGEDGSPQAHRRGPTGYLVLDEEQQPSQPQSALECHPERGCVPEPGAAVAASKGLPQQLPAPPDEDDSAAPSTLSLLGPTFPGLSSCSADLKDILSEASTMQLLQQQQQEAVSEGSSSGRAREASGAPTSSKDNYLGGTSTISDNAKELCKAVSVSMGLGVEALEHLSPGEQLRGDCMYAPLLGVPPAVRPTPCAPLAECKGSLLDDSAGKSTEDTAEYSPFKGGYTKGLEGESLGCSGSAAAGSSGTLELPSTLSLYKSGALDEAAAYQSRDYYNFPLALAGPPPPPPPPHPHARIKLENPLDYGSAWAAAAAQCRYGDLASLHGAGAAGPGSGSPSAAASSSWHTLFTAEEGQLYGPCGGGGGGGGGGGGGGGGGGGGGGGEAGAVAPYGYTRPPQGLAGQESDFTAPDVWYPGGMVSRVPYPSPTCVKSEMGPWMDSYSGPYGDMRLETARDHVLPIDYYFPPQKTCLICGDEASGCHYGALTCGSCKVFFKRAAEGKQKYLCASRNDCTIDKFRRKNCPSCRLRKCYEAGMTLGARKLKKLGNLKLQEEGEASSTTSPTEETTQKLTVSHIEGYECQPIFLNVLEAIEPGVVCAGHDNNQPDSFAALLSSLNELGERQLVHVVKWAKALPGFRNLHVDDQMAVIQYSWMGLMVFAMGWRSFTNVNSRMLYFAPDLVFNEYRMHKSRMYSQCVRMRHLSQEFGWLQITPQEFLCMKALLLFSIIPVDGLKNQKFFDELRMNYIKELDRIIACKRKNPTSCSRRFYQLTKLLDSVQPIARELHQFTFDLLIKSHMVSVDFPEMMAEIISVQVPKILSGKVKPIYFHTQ
# Procedure, shortened: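 MDA-kb2, MMTV-luc (AR/GR elements); 3,000 cells/well; cpd + 0.5 nM R1881 final; 16 hr 37C, 0% CO2; ONE-Glo 30 min RT; luminescence.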
# [9] = qHTS assay to identify small molecule antagonists of the sonic hedgehog signaling (Shh) pathway (AID 1259369; calls by dose curve; also: nearly all actives have a fitted effect of over 45% in size; also: potency is read from the fitted curve at half-maximal effect)
# Procedure, shortened: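 Luminescence readout: firefly Luc under Gli1 response element in 3T3Gli1-Luc cells (NIH/3T3 clone). Antagonist mode, stimulation by conditioned medium; compound exposure 24hr at 37 C, 5% CO2.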
# [10] = qHTS assay to identify small molecule phospholipidosis (PLD) inducers (AID 1259344; active = well fitted curve in the direction sought with a large enough effect; an effect the other way counts as inactive or inconclusive)
# Procedure, shortened: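 After 4 h attachment on collagen I, HepG2 cells were dosed with compound alongside LipidTOX Red, kept 24 h at 37 C, fixed, and imaged for lamellar phospholipid pits.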
Structure (SMILES),Potency [1],Potency [2],Potency [3],outcome [4],Potency [5],Potency [6],Potency [7],Potency [8],Potency [9],Potency [10],"viability change, negative = cytotoxic [1]","activity change, negative = inhibition [2]"
CC(=O)[C@H]1CC[C@H]2[C@@H]3CC=C4C[C@@H](O)CC[C@]4(C)[C@H]3CC[C@]12C,inactive,inactive,inactive,inactive,inactive,inactive,inactive,,,,,
c1ccc2c(c1)ccc1ncccc12,inactive,inactive,inactive,inactive,inactive,inactive,inactive,3.83 µM (active) and 5.45 µM (active),inactive,,,
Cc1ccc(C(C)(C)C)cc1,inactive,inactive,inactive,inactive,inactive,inactive,inactive,,,,,
CCC(Cc1c(I)cc(I)c(N)c1I)C(=O)O (configuration not stated),inactive,inactive,inactive,inactive,inactive,inactive,inactive,,,,,
CC(C)=CCO,inactive,inactive,inactive,inactive,inactive,inactive,inactive,,,,,
c1ccc2c(c1)ccc1cc3c(ccc4ccccc43)cc12,inactive,inactive,12.1 µM (active) and 15.2 µM (active),inactive,inactive,inactive,inactive,,,,,
CC1=CC(C)(C)Nc2ccccc21,inactive,inactive,inactive,inactive,inactive,inactive,inactive,,,,,
Cc1ccc(/C(=C\CN2CCCC2)c2ccccn2)cc1,inactive,inactive,inactive,inactive,inactive,36.2 µM (active) and inactive,inactive,,,,,
CC(=O)OC(C)C,inactive,inactive,inactive,inactive,inactive,inactive,inactive,,,,,
Oc1c(Cl)ccc(Cl)c1Cl,inactive,inactive,inactive,inactive,inactive,inactive,inactive,,,,,
CC1(C)C(C=C(Cl)Cl)C1C(=O)OCc1cccc(Oc2ccccc2)c1 (configuration not stated),inactive,inactive,inactive,inactive,inactive,inactive,inactive,inactive,,,,
CC(=O)Oc1ccc(C(c2ccc(OC(C)=O)cc2)c2ccccn2)cc1,inactive,54.2 nM (active) and 944 nM (active),inactive,inactive,inactive,inactive,inactive,171 nM (active) and 1.19 µM (active),,,,
Nc1cc(Cl)c(N)c(Cl)c1,inactive,inactive,inactive,inactive,inactive,inactive,inactive,,,,,
CCCCCC=O,inactive,inactive,inactive,inactive,inactive,inactive,inactive,,,,,
C/C=C/C(=O)N(CC)c1ccccc1C,inactive,inactive,inactive,inactive,inactive,inactive,inactive,,,,,
CN(C)/N=N/c1nc[nH]c1C(N)=O,inactive,inactive,inactive,inactive,inactive,inactive,inactive,,,,,
C1COCCN1,inactive,inactive,inactive,inactive,inactive,inactive,inactive,,,,,
CC(=O)O[C@]1(C(C)=O)CC[C@H]2[C@@H]3C=C(C)C4=CC(=O)CC[C@]4(C)[C@H]3CC[C@@]21C,inactive,inactive,inactive,inactive,inactive,inactive,inactive,,,,,
CCC/C=C/C=O,inactive,inactive,inactive,inactive,inactive,inactive,inactive,inactive,inactive,,,
CCCCCC1C(=O)CCC1CC(=O)OC (configuration not stated),inactive,inactive,inactive,inactive,inactive,inactive,inactive,,,,,
O=C1CCc2ccccc2O1,inactive,inactive,inactive,inactive,inactive,inactive,inactive,,,,,
CC(=O)Oc1c(C)c(C)c2c(c1C)CC[C@@](C)(CCC[C@H](C)CCC[C@H](C)CCCC(C)C)O2,inactive,inactive,inactive,inactive,inactive,inactive,inactive,,,,,
CC(=O)O[C@]1(C(C)=O)CC[C@H]2[C@@H]3C=C(Cl)C4=CC(=O)CC[C@]4(C)[C@H]3CC[C@@]21C,inactive,inactive,inactive,inactive,inactive,inactive,inactive,,,,,
OC[C@@H](O)[C@@H](O[C@@H]1O[C@H](CO)[C@H](O)[C@H](O)[C@H]1O)[C@H](O)[C@@H](O)CO,inactive,inactive,inactive,inactive,inactive,inactive,inactive,,,inactive,,
CC(=O)[C@@]1(O)CC[C@H]2[C@@H]3C[C@H](C)C4=CC(=O)C=C[C@]4(C)[C@@]3(F)[C@@H](O)C[C@@]21C,inactive,inactive,inactive,inactive,inactive,inactive,inactive,,,,,
CCc1cccc2c3c([nH]c12)C(CC)(CC(=O)O)OCC3 (configuration not stated),inactive,inactive,inactive,inactive,inactive,inactive,inactive,inactive,,,,

Structure (SMILES),Potency [1],Potency [2],Potency [3],outcome [4],Potency [5],Potency [6],Potency [7],Potency [8],Potency [9],Potency [10],"viability change, negative = cytotoxic [1]","activity change, negative = inhibition [2]"
COc1ccc2nc(N)sc2c1,inactive,inactive,27.3 µM (active) and 24.3 µM (active),inactive,inactive,inactive,inactive,inactive,inactive,,,
CC(C)(C)c1cccc(C(C)(C)C)c1O,inactive,inactive,inactive,inactive,inactive,inactive,inactive,,,,,
CN(Cc1cnc2nc(N)nc(N)c2n1)c1ccc(C(=O)N[C@@H](CCC(=O)O)C(=O)O)cc1,inactive,inactive,inactive,inactive,inactive,inactive,inactive,inactive,inactive,inactive,,
OC[C@H]1O[C@@H]2O[C@H]3[C@H](O)[C@@H](O)[C@@H](O[C@H]4[C@H](O)[C@@H](O)[C@@H](O[C@H]5[C@H](O)[C@@H](O)[C@@H](O[C@H]6[C@H](O)[C@@H](O)[C@@H](O[C@H]7[C@H](O)[C@@H](O)[C@@H](O[C@H]1[C@H](O)[C@H]2O)O[C@@H]7CO)O[C@@H]6CO)O[C@@H]5CO)O[C@@H]4CO)O[C@@H]3CO,inactive,inactive,inactive,inactive,inactive,inactive and 25.7 µM (active),inactive,,,inactive,,
NCCS(=O)(=O)O,inactive,inactive,inactive,inactive,inactive,22.5 µM (active) and inactive,inactive,,inactive,inactive,,
C1CN(SSN2CCOCC2)CCO1,inactive,inactive,inactive,inactive,53.9 µM (active) and 48.6 µM (active),48.1 µM (active) and 61.1 µM (active),inactive,,,,,
CC/C=C\C/C=C\C/C=C\CCCCCCCC(=O)O,inactive,inactive,inactive,inactive,inactive,inactive,inactive,,,,,
O=[Se](O)O,13.7 µM (active),,inactive,inactive,inactive,inactive,inactive,,inactive,,-4.23% [at 19 µM] (inactive),-20.4% [at 19 µM] (inactive)
CC[C@]12CCCN3CCc4c(n(c5ccccc45)[C@@](O)(C(=O)OC)C1)[C@@H]32,inactive,,inactive,inactive,inactive,inactive,inactive,inactive,,inactive,,
Brc1nc2ccccc2s1,inactive,inactive,inactive,inactive,inactive,inactive,inactive,,,,,
O=Cc1ccccc1C=O,inactive,inactive,inactive,inactive,61.1 µM (active) and inactive,54.5 µM (active) and inactive,inactive,54.5 µM (active) and inactive,2.43 µM (active) and inactive,,,
C=C1C[C@H]2[C@@H]3C=C(C)C4=CC(=O)CC[C@]4(C)[C@H]3CC[C@]2(C)[C@@]1(OC(C)=O)C(C)=O,inactive,inactive,inactive,inactive,inactive,inactive,inactive,inactive,,,,
c1ccc2c(c1)[nH]c1ccccc12,inactive,inactive,inactive,inactive,inactive,inactive,inactive,8.49 µM (active) and 8.63 µM (active),,,,
COC(=O)CC(=O)OC,inactive,inactive,inactive,inactive,inactive,inactive,inactive,,inactive,,,
ClC/C=C/CCl,inactive,inactive,inactive,inactive,inactive,inactive,inactive,,inactive,,,
O=C(O)COCCN1CCN(C(c2ccccc2)c2ccc(Cl)cc2)CC1 (configuration not stated),inactive,inactive,inactive,inactive,inactive,inactive,inactive,,inactive,,,
NCCN,inactive,inactive,inactive,inactive,inactive,inactive,inactive,,inactive,,,
Cc1ccc(S(=O)(=O)NCl)cc1,inactive,inactive,inactive,inactive,inactive,inactive,inactive,,inactive,,,
CCCCCCC(C)O (configuration not stated),inactive,inactive,inactive,inactive,inactive,inactive,inactive,,inactive,,,
CCOC(=O)C(C)Oc1ccc(Oc2cnc3cc(Cl)ccc3n2)cc1 (configuration not stated),inactive,inactive,inactive,inactive,inactive,inactive,inactive,,inactive,,,
O=S1(=O)CCCO1,inactive,inactive,inactive,inactive,inactive,inactive,inactive,,inactive,,,
NCCOCCO,inactive,inactive,inactive,inactive,inactive,inactive,inactive,,inactive,,,
Cc1ccc(S(=O)(=O)O)cc1C,inactive,inactive,inactive,inactive,inactive,inactive,inactive,,inactive,,,
Cc1ccc(N)c([N+](=O)[O-])c1,inactive,inactive,inactive,inactive,inactive,inactive,inactive,,inactive,,,
C[C@]12C=CC(=O)C=C1CC[C@H]1[C@@H]3C[C@@H](O)[C@](O)(C(=O)CO)[C@@]3(C)C[C@H](O)[C@@]12F,inactive,inactive,inactive,inactive,inactive,inactive,inactive,,inactive,,,
